This is an account of results in PubChem BioAssay (NCATS).

A number with no mark means an inactive call. Results filed as inconclusive are left out. Active and inactive are the calls of the source. Calls follow the shape of the dose curve; as a rule, active = well fitted curve in the direction sought with a large enough effect; inconclusive = small, poorly fitted or top-dose-only effect, or another doubt; inactive = no such curve, though single readings can be large; an effect the other way counts as inactive or inconclusive.

Sequence of DNA dC->dU-editing enzyme APOBEC-3G (Homo sapiens) (Q9HC16 whole entry, looked up): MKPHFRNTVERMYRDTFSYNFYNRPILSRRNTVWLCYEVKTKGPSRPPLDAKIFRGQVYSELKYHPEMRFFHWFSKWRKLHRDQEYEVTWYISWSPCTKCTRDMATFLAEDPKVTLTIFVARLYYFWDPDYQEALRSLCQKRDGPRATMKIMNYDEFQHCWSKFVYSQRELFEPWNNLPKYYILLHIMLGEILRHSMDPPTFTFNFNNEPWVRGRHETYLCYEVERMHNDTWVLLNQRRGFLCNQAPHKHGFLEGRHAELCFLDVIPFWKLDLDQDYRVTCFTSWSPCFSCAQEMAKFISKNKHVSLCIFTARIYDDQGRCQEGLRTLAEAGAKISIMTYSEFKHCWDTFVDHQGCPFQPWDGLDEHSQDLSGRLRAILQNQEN

Tested on in the first test: not listed separately
The test can be described thus: qHTS for Inhibitors of ATXN expression: Validation of Cytotoxic Assay (AID 588349).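 Also: cells exposed to compound for 72 hr; % is scaled to controls: 0 for no effect and ±100 for the full control effect.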 The conditions noted are these: cytotoxicity counter-screen for ATXN expression inhibitors, cell viability; series mostly up to 57.1 µM; activity change, negative = cytotoxicity: at the top concentration. Put shortly:
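HEK293, compound dose series, 72 hr / 37 degrees C; viability via CellTiter Glo (intracellular ATP).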
For `O=c1[nH]cnc2[nH]ncc12`, the “activity change, negative = cytotoxicity” value was -6.8%. On to `NC[C@H](O)c1ccc(O)c(O)c1`, for which the “activity change, negative = cytotoxicity” value is -17.8%. Still for that read-out and setting: with `O=C1CCc2cc(OCCCCc3nnnn3C3CCCCC3)ccc2N1` the figure was -13.1%.

In the case of `CC(=O)Oc1ccccc1C(=O)O`, the “activity change, negative = cytotoxicity” value was -3.94%. On the same count and under the same terms, with `CC(C)(Sc1ccc(CCN(CCCCC2CCCCC2)C(=O)NC2CCCCC2)cc1)C(=O)O` the figure was -9.58%; with `Cn1cnc([N+](=O)[O-])c1Sc1ncnc2nc[nH]c12`, -29.3%; with `CCOC(=O)N1CCC(=C2c3ccc(Cl)cc3CCc3cccnc32)CC1`, -7.38%.

Consider `Cc1ccccc1C(OCCN(C)C)c1ccccc1` (stereo not given), for which the “activity change, negative = cytotoxicity” value was -12.9%. Consider `O=NN(CCCl)C(=O)NCCCl`, for which the “activity change, negative = cytotoxicity” value is -5.77%. Consider `NS(=O)(=O)c1cc2c(cc1Cl)NC=NS2(=O)=O`, for which the “activity change, negative = cytotoxicity” value is -7.1%. For the compound `C[C@]12CCC(=O)C=C1CC[C@@H]1[C@@H]2[C@@H](O)C[C@@]2(C)[C@H]1CC[C@]2(O)C(=O)CO`, the “activity change, negative = cytotoxicity” value is -6.59%. In the case of `N=c1nc(N2CCCCC2)cc(N)n1O`, the “activity change, negative = cytotoxicity” value is -6.76%. Regarding `CCCC(CCC)C(=O)O`, the “activity change, negative = cytotoxicity” value is -2.56%. Same read-out and setting: with `C1COC(NC(C2CC2)C2CC2)=N1` the figure was 1.34%; with `NC(N)=NC(=O)c1nc(Cl)c(N)nc1N`, -10.5%; with `Nc1nc2ccc(OC(F)(F)F)cc2s1`, -17.4%. As for `Cc1[nH]c(=O)c(C#N)cc1-c1ccncc1`, the “activity change, negative = cytotoxicity” value was -2.64%. With `NC(=O)c1cnccn1`, the “activity change, negative = cytotoxicity” value was -10.5%.

For `Clc1cccc(Cl)c1NC1=NCCN1`, the “activity change, negative = cytotoxicity” value was -14.3%.

Consider `O=C1CCC(N2C(=O)c3ccccc3C2=O)C(=O)N1` (stereo not given), for which the “activity change, negative = cytotoxicity” value is -9.12%.

Another test deals with DNA dC->dU-editing enzyme APOBEC-3G (Homo sapiens) (UniProt Q9HC16). The test can be described thus: qHTS for inhibitors of Vif-A3G interactions: Validation (AID 588379). Also: 0% is about no effect. The conditions noted are these: Vif-A3G protein interaction assay; series mostly up to 46.1 µM; activity change, negative = inhibition: at the top concentration. Put shortly:
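HeLa cells stably expressing Vif and A3G-eYFP, 700 cells/well, incubated overnight at 37 deg C, then exposed to compound overnight at 37 deg C. Inhibition of Vif-mediated degradation read as increased yellow fluorescence (Ex 488/Em 500-530) by laser-scanning cytometry.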
For the compound `NC(=O)c1ccc(-c2nc(-c3ccc4c(c3)OCO4)c(-c3ccccn3)[nH]2)cc1`, the “activity change, negative = inhibition” value is 0.341%.

For `CCN(c1ccccc1)c1cc(NC)[n+](C)c(C)n1`, the “activity change, negative = inhibition” value is 0.489%. On the same count and under the same terms, with `CC(C)C[C@H](NC(=O)[C@@H](O)[C@H](N)Cc1ccccc1)C(=O)O` the figure was 0.777%. Take `Cc1ccc2c(c1)C(=O)[C@@]1(O)CCN(c3ccccc3)C1=N2`: the “activity change, negative = inhibition” value is -0.688%. With `O=C1CCc2cc(OCCCCc3nnnn3C3CCCCC3)ccc2N1`, the “activity change, negative = inhibition” value was -0.0515%. Still for that read-out and setting: with `CCOC(=O)C1=C[C@@]2(CC)CCCN3CCc4c(n1c1ccccc41)[C@H]32` the figure was -6.96%; with `CC(C)(Sc1ccc(CCN(CCCCC2CCCCC2)C(=O)NC2CCCCC2)cc1)C(=O)O`, -4.88%. For the compound `CCOC(=O)N1CCC(=C2c3ccc(Cl)cc3CCc3cccnc32)CC1`, the “activity change, negative = inhibition” value is 1.46%. For `Cc1cc2c(C(C)C)c(O)c(O)c(C=O)c2c(O)c1-c1c(C)cc2c(C(C)C)c(O)c(O)c(C=O)c2c1O`, the compound was called inactive. For `N=c1nc(N2CCCCC2)cc(N)n1O`, the “activity change, negative = inhibition” value is -15.4%.

Consider `C1COC(NC(C2CC2)C2CC2)=N1`, for which the “activity change, negative = inhibition” value is -0.254%. Take `NC(N)=NC(=O)c1nc(Cl)c(N)nc1N`: the “activity change, negative = inhibition” value is 1.35%. For the compound `Nc1nc2ccc(OC(F)(F)F)cc2s1`, the “activity change, negative = inhibition” value was 4.48%. As for `Cc1[nH]c(=O)c(C#N)cc1-c1ccncc1`, the “activity change, negative = inhibition” value was 2.45%. On to `Clc1cccc(Cl)c1NC1=NCCN1`, for which the “activity change, negative = inhibition” value is 3.64%.
